For 58 molecules, inhibition results are on record in PubChem BioAssay AID449762 (Southern Research Specialized Biocontainment Screening …, 2010).

Each structure is given as a SMILES string. Out of some 330,000 compounds screened, about 1,900 (0.58%) were called active. Not shown: some 4% with an inconclusive outcome. Not all results are given here. Measured potencies and affinities stand elsewhere. A number with no mark means an inactive call. Cut-off read from the data, not from the text of the source: inconclusive = inhibition above about 70% without an active follow-up result; inactive = below that.

The nature of this experiment: M. tuberculosis growth inhibition, HTS (AID 449762).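 Note: bacterial growth assessed after seven days of incubation.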 The settings on record: M. tuberculosis H37Rv growth inhibition, 7H9 media; at 25 µM; stronger effect = higher value.
Usually inhibition stands for the relative decrease from the control value, in per cent. With `Cc1cccc(NC(=O)NNC(=O)COc2ccc3ccccc3c2)c1`, the inhibition was -0.35%.

As for `COc1ccc(OC)c(C(c2nnnn2C2CCCC2)N2CCN(c3ccc(F)cc3)CC2)c1` (stereo not drawn), the inhibition is 4.35%. On to `O=C1C(=O)N(c2ccccn2)C(c2ccc(F)cc2)/C1=C(/O)c1ccc(Br)cc1` (stereo not drawn), for which the inhibition was -4.6%. The result for `CC1CCCC(NC(=O)CSC2CCCCC2)C1C` (stereo not drawn) reads 3.14%; that for `CC1CCCC(NC(=O)NC(=O)COC(=O)c2ccc(O)cc2O)C1C` (stereo not drawn), 0.995%; that for `Cc1cccc(OCC(=O)NNC(=O)Cn2c(=O)cnc3ccccc32)c1`, -8.21%. Under `O=C(CSc1nc(=O)n2ccccc2n1)Nc1cccc2ccccc12` stands 5.25%; under `N#Cc1ccccc1OCC(=O)N1N=C(c2cccs2)CC1c1ccco1` (stereo not drawn), 1.37%. Under `c1ccc(-c2cn3c(n2)CCC3)cc1` stands -1.06%; under `c1ccc(-c2cc3ncccc3cn2)cc1`, -4.81%; under `O=C(Nc1cccc2c1CCCC2)c1ccccc1F`, 10.2%. Turning to `NC(=O)c1ccc(-n2c(CCC(=O)O)ccc2-c2cccs2)cc1`, the inhibition was -1.94%.

Consider `CC(=O)c1ccc(-n2c(CCC(=O)O)ccc2-c2cccs2)cc1`, for which the inhibition was -2.12%.

As for `CCc1ccc(NC(=O)CC2C(=O)N(c3ccc(OC)cc3)C(=O)N2CCOC)cc1` (stereo not drawn), the inhibition was -1.31%. Under `CC(C)CNC(=O)c1c(N)n(/N=C/c2ccccn2)c2nc3ccccc3nc12` stands 4.33%; under `CCC(C)NC(=O)c1c(N)n(/N=C/c2cccnc2)c2nc3ccccc3nc12` (stereo not drawn), 27.8%. On to `COc1ccc(/C=C/C(=O)Nc2ccccc2Cl)cc1S(=O)(=O)N1CCOCC1`, for which the inhibition is -10.4%. The result for `COc1ccc(Cn2nnnc2CN2CCc3ccccc32)cc1` reads 1.54%; that for `O=C(COC(=O)c1nsc(Cl)c1Cl)NC1CCCCC1`, 0.77%; that for `CC(OC(=O)c1snc(C(=O)NC2CCCCC2)c1N)C(=O)NC1CCCCC1` (stereo not drawn), -2.81%. The result for `c1ccc(-c2nc3cccnc3nc2-c2ccccc2)cc1` reads -12.8%. The result for `Nc1c(-c2ccccc2)nc(Cl)nc1-c1ccccc1` reads 15.6%; that for `COc1ccc(S(=O)(=O)NCC(=O)N(CC(=O)NCC2CCCO2)Cc2ccccc2)cc1` (stereo not drawn), -4.12%; that for `COc1ccc(CCNC(=O)C(=O)NCc2ccc(C(C)C)cc2)cc1OC`, -15.8%.

On to `COc1ccc(C2(c3ccc(OC)cc3)NC(=O)N(CC(=O)Nc3ccc(C(N)=O)cc3)C2=O)cc1`, for which the inhibition was -7.66%. Under `COc1ccc(NC(=O)CN2C(=O)NC(c3ccccc3)(c3ccccc3)C2=O)cc1` stands -1.71%.

With `CC(C)CCc1noc(CN(CC2CCC2)CC2CCCO2)n1` (stereo not drawn), the inhibition was -1.94%. On to `O=C(COC(=O)Cc1ccc(S(=O)(=O)N2CCOCC2)s1)Nc1ccc([N+](=O)[O-])cc1`, for which the inhibition is -2.45%. The result for `Cc1ccc(CNC(=O)c2ccc(N3CCC4(CC3)CC(c3ccccc3)=NO4)c(NC(=O)c3ccc(Cl)c([N+](=O)[O-])c3)c2)cc1` reads -10.7%; that for `Cc1cccc(NC(=O)CCN2C(=O)c3cccc([N+](=O)[O-])c3C2=O)c1`, -5.47%. The result for `Cc1ccc(NC(=O)CCN2C(=O)c3cccc([N+](=O)[O-])c3C2=O)c(Br)c1` reads 7.28%; that for `O=C(CN1C(=O)COc2ccccc21)c1cccc(Cl)c1`, 1.54%.

With `CCCCN=C1CC(C)(C)CC(=O)/C1=C(/O)CCC`, the inhibition was -2.63%. On to `CCCN=C1CC(C)(C)CC(=O)/C1=C(/O)CCC`, for which the inhibition was -3.03%.

For `CC(=O)Nc1ccc(C(=O)NNC(=O)C2CC2)cc1`, the inhibition is -9.13%. Turning to `O=[N+]([O-])c1cccc2c([N+](=O)[O-])cccc12`, the inhibition is 9.13%. Under `Cc1ccccc1[N+](=O)[O-]` stands -10.8%.

`COc1cccc(CN(C)CC(=O)NCc2ccc(C)cc2)c1`: the inhibition was 7.23%. Under `COC(=O)CN1C(c2ccccc2)=Nc2ccc(Cl)cc2C1c1ccccc1` (stereo not drawn) stands 55.5%; under `NNC(=O)CN1C(c2ccc(Cl)cc2)=Nc2ccc(Br)cc2C1c1ccccc1` (stereo not drawn), 0.4%. The result for `CCCCCC(=O)Nc1cccc(C2=NOC3(C2)C[C@@H](C(N)=O)N(C(=O)c2ccc(Cl)cc2)C3)c1` (stereo partly drawn) reads -9.42%; that for `CCOc1ccc2nc(NC(=O)C3CCCN(S(=O)(=O)c4cccs4)C3)sc2c1` (stereo not drawn), 58.9%. As to `COc1ccc2nc(NC(=O)C3CCN(S(=O)(=O)c4cccs4)CC3)sc2c1`, the inhibition is -5.35%. Under `O=C(NCC1CCCN1S(=O)(=O)c1cccs1)C(=O)Nc1cccc(F)c1` (stereo not drawn) stands -3.47%. The result for `CC(C)Cc1nc(SCC(=O)N2CCCC2)c2c(=O)n(C)c(=O)n(C)c2n1` reads 5.69%; that for `CC(=O)NCc1cc(-c2ccc(Cl)cc2)no1`, -6.41%. The result for `O=S(=O)(NCc1cc(-c2ccc(Cl)cc2)no1)c1ccc(Cl)cc1` reads -3.48%; that for `COc1ccc(C2CC(C)=NN2C=O)cc1OC` (stereo not drawn), -23.4%; that for `O=C(c1cc(COc2ccc(-n3cncn3)cc2)on1)N1CCCC1`, 2.05%. For `C=CCC1(CC=C)CCCN1C(=O)c1cc(COc2ccc(F)c(F)c2)on1`, the inhibition was 11.7%. For the molecule `COc1ccccc1C1=NOC(C)(c2nnc(Cc3ccccc3)o2)C1` (stereo not drawn), the inhibition was -2.16%. Under `Cc1ccc2oc(=O)c3cnn(CC(=O)N(CCN(C)C)Cc4ccco4)c3c2c1` stands -9.56%; under `Cn1c(SCC(=O)NCC2CCCO2)ncc(C(=O)Nc2ccc(F)cc2)c1=O` (stereo not drawn), 67.5%; under `Cn1c(SCC(=O)NCC2CCCO2)ncc(C(=O)Nc2ccccc2)c1=O` (stereo not drawn), 54.1%. The result for `COC(=O)c1ccc2c(=O)[nH]c(CCl)nc2c1` reads 37.7%; that for `COC(=O)c1ccc2c(=O)[nH]c(CSc3nc(-c4ccc(F)cc4)cs3)nc2c1`, -1.24%; that for `COc1cc(-c2nc3c[n+](CC(=O)c4ccccc4)ccc3n2C)cc(OC)c1OC`, 3.76%.

Regarding `COc1cc(OC)c(-c2nc3c[n+](CC(=O)c4ccccc4)ccc3n2C)cc1OC`, the inhibition is -1.07%.
